Measurements reported in PubChem BioAssay (EPA / NIEHS).
Inconclusive results are not listed. Activity calls are given as the source filed them. Rule for the calls: active = hit-call score of the fitted dose curve at least 0.9, where 1 is the maximum; inconclusive = response in the unintended direction; inactive = score below 0.9.

Each compound was assayed against rat Thyrotropin Releasing Hormone Receptor (TRH), Trhr (gene 25570) (UniProt Q01717) (assay: NVS_GPCR_rTRH: NovaScreen (NVS) G Protein-Coupled Receptor Assay for rat Thyrotropin Releasing Hormone Receptor (TRH) (AID 2283329);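 note: hit means lower bound tracer signal versus DMSO baseline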).
Outline: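 Test compounds are screened at 25 uM in duplicate against radioligand binding in rat forebrain membranes, with active pairs followed up over a concentration range. Detection uses filter-based radiodetection after a 4 h exposure.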

rat Thyrotropin Releasing Hormone Receptor (TRH), Trhr (gene 25570), sequence (Q01717 whole entry, looked up): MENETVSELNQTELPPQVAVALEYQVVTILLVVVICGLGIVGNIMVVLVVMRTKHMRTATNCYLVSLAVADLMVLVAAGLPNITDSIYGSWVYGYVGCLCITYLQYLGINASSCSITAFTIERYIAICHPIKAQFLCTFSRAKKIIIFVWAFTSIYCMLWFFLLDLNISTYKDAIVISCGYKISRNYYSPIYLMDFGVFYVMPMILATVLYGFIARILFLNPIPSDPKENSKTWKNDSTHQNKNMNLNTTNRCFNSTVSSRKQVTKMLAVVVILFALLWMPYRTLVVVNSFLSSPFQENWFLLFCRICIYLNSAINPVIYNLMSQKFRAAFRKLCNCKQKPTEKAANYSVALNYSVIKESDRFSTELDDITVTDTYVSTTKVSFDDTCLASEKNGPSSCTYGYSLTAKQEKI

outcome, inactive:
CCCCCCCCN1CCCC1=O
CN1CCOCC1
COS(=O)(=O)O
CC(C=O)Cc1ccc(C(C)(C)C)cc1 (stereo not given)
CCCCCC(=O)CC
C=CC(C)(O)CCC=C(C)C (stereo not given)
c1ccc(Oc2ccccc2)cc1
CCOC(=O)C1OC1c1ccccc1 (stereo not given)
CCC(=O)O[C@@H]1C[C@H]2CC[C@]1(C)C2(C)C
C=Cc1ccc(C)cc1
CSCCC=O
CN(C)c1cccc(O)c1
CCCCCCCCSCCO
CCCCCCCCCCCC(=O)OCC(O)CO (stereo not given)
O=CCc1ccccc1
C=C[Si]1(C)O[Si](C)(C=C)O[Si](C)(C=C)O[Si](C)(C=C)O1 (stereo not given)
CCCCCCCCCCCCCCN(CCO)CCO
OCCc1ccccc1
CCCCCCCCC=CCCCCCCCC1=NCCN1CCO
COC(=O)c1ccc(C)cc1C1=NC(C)(C(C)C)C(=O)N1 (stereo not given) (tested in a mixture with another compound)
O=C1OC(=O)c2c(Cl)c(Cl)c(Cl)c(Cl)c21
CCNCCO
CC(=O)O[C@H]1C[C@@H]2CC[C@@]1(C)C2(C)C
OC[C@H]1O[C@@H]2O[C@H]3[C@H](O)[C@@H](O)[C@@H](O[C@H]4[C@H](O)[C@@H](O)[C@@H](O[C@H]5[C@H](O)[C@@H](O)[C@@H](O[C@H]6[C@H](O)[C@@H](O)[C@@H](O[C@H]7[C@H](O)[C@@H](O)[C@@H](O[C@H]8[C@H](O)[C@@H](O)[C@@H](O[C@H]9[C@H](O)[C@@H](O)[C@@H](O[C@H]1[C@H](O)[C@H]2O)O[C@@H]9CO)O[C@@H]8CO)O[C@@H]7CO)O[C@@H]6CO)O[C@@H]5CO)O[C@@H]4CO)O[C@@H]3CO
C1=CC2C3C=CC(C3)C2C1 (stereo not given)
